Each compound was assayed against AMP-activated protein kinase, AMPK (Homo sapiens) (UniProt P54646+O43741+P54619+Q9UGJ0+Q9Y478+Q13131+Q9UGI9) (assay: AMP-dependent Kinase enzyme assay. An in vitro enzyme assay that detects ADP turnover that is directly proportional to AMPK activity. This uses naive AMPK that is activated during the assay with MK-8722). Settings: 30 µM.
Type: functional
Set-up: scale not given: direction of the effect not stated beside the values

SMILES | Percent Effect
CN(Cc1ccc(F)cc1)Cc1cc2c(cc1Br)OCCO2 | -2.13%
CCC(C)NC(=O)c1sccc1-n1cnnn1 (stereo not given) | 9.35%
CCNc1cc2c(nn1)CCN(C(=O)c1ccc(-n3cccn3)nc1)C2 | -5.94%
Cc1ncc(CC(=O)N2CCCCC2CCN2CCCC2)c(=O)[nH]1 (stereo not given) | 0.508%
CN(Cc1ncc(-c2ccccc2C(=O)O)s1)c1ncccn1 | -8.09%
COCC(C)(O)CNC(=O)c1cc(-c2cc(OC)ccc2OC)nn1C (stereo not given) | 1.19%
CC(C)CN1C[C@@H](C(=O)O)C[C@@H](C(=O)NCc2ccncc2)C1 | -2.13%
O=C(c1nnn(-c2ccccc2)n1)N(CCO)CCO | 0.534%
CCCS(=O)(=O)CC(=O)Nc1ccsc1 | -1.52%
CCOc1ccccc1CCC(=O)Nc1c(C)nn(C)c1C | 8.9%
O=C(CC1COCCN1)N1CCCN(C2Cc3ccccc3C2)CC1 (stereo not given) | -11.6%
COc1ccc2c(c1)OCC(CNC1CCc3ncnn3C1)=C2 (stereo not given) | 7.82%
Cc1ccc(-c2nc(CC3CCN(C)CC3)no2)cc1N1CCNC1=O | 11.1%
CN1CCCC(CCC(=O)N2CCc3c(nc(CC4CC4)[nH]c3=O)C2)C1 (stereo not given) | 10.8%
O=C1NCCN(CC2CCCCC2)C1CC(=O)N1CCc2n[nH]cc2C1 (stereo not given) | -8.97%
COCCCC1CCCN(Cc2c(C)ccc3ncccc23)C1 (stereo not given) | -4.38%
CC(c1ncc(-c2ccccc2)o1)N1CCN(C(=O)N(C)C)CC1 (stereo not given) | -7.85%
COC1CCN(c2ccc(F)cc2CN(C)C(C)C(N)=O)CC1 (stereo not given) | 8.56%
COc1cc2ncn(Cc3ncc[nH]3)c(=O)c2cc1OC | -1.8%
CCc1oc(C(=O)OC)cc1Cn1cccc(C(F)(F)F)c1=O | 6.73%

From ChEMBL document CHEMBL3988442, “University of Dundee, Small-Polar-MMV Screening Library” (2021)
